Experimental data published in PubChem BioAssay (NCI).
Compounds without any hit were thinned out: in the full panel of roughly 79,000, 15% have a hit. A number with no mark means an inactive call. Activity calls are given as the source filed them. No stated cut-off is given here; in the data, active means growth inhibition above about 70%; inactive means the rest. *1 amine or outer side, *2 acyl side, *3 side chain or, on linkers, in order; H or OH if unused. Where a SMILES comes first, the peptide text is derived from it. Bridges are numbered along the chain shown (N, C = ends). Roman numbers before positions name the chains, in order. [ ]: non-standard residue; d: D form. Actinocin(1to9) = Cc1c2oc3c(C)ccc(C(=O)[*:2])c3nc-2c(C(=O)[*:1])c(N)c1=O; NMeV = CN[CH](C(=O)O)C(C)C; Sar = CNCC(=O)O

Assays:
[1] = NCI Yeast Anticancer Drug Screen. Data for the rad50 strain (AID 155);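 further: 0% = growth of vehicle-only cultures of the same strain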; settings: S. cerevisiae rad50 strain growth inhibition, hits give high values
Summary of the method: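 Vehicle-treated cultures provide the reference for the growth inhibition reported for compound-exposed, repair-deficient yeast.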

[2] = NCI Yeast Anticancer Drug Screen. Data for the mec2-1 strain (AID 157); settings: S. cerevisiae mec2-1 strain, hits give high values
Summary of the method: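 Each compound was tested on mec2-1 yeast, a strain altered in DNA damage repair or cell cycle control. Growth inhibition is reported relative to vehicle.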

[3] = NCI Yeast Anticancer Drug Screen. Data for the sgs1 mgt1 strain (AID 161);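 further: 0% = growth of cultures given vehicle only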; settings: S. cerevisiae sgs1 mgt1 strain, hits give high values
Summary of the method: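 Genetically altered yeast, compound exposure, growth inhibition relative to vehicle.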

[4] = NCI Yeast Anticancer Drug Screen. Data for the cln2 rad14 strain (AID 165);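 further: 0% = growth equal to vehicle treated cultures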; settings: S. cerevisiae cln2 rad14 strain, hits give high values
Summary of the method: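 Test compounds were added to cln2 rad14 yeast cultures; inhibition of growth was then determined by comparison with vehicle treatment.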

[5] = NCI Yeast Anticancer Drug Screen. Data for the bub3 strain (AID 167); settings: S. cerevisiae bub3 mutant strain, hits give high values
Summary of the method: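 Mutant yeast screening strain plus compound; vehicle-treated cultures serve as the 0% inhibition reference.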

[6] = NCI Yeast Anticancer Drug Screen. Data for the mlh1 rad18 strain (AID 175); settings: S. cerevisiae mlh1 rad18 strain growth inhibition, hits give high values
Summary of the method: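 Inhibition values reflect reduced growth of mutant yeast versus vehicle-treated controls following compound exposure; the mutations affect DNA damage repair.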

[7] = at 5.0 µM (retest, dose inferred, filed as 0.5)
[8] = at 50.0 µM (retest, dose inferred, filed as 5.0)

Structure (SMILES) | growth inhibition [1, 7] | growth inhibition [1, 8] | growth inhibition ([1]; at 50.0 µM) | growth inhibition [2, 7] | growth inhibition [2, 8] | growth inhibition ([2]; at 50.0 µM) | growth inhibition [3, 7] | growth inhibition [3, 8] | growth inhibition ([3]; at 50.0 µM) | growth inhibition [4, 7] | growth inhibition [4, 8] | growth inhibition ([4]; at 50.0 µM) | growth inhibition [5, 7] | growth inhibition [5, 8] | growth inhibition ([5]; at 50.0 µM) | growth inhibition [6, 7] | growth inhibition [6, 8] | growth inhibition ([6]; at 50.0 µM)
COc1cc(/C=C/c2ccnc3ccccc23)cc(OC)c1OC | 30% | 59% | 43.4% | 34% | 68% | 79.3% (active) | 14% | 93% (active) | 88.2% (active) | 25% | 45% | 65.3% | 43% | 92% (active) | 72.6% (active) | 45% | 81% (active) | 22.2%
O=Cc1ccc(-c2ccc(-c3ccc(CO)s3)o2)s1 | 20% | 62% | 17.2% | 11% | 45% | 4.65% | 5% | 77% (active) | 44.5% | 3% | 33% | -8.55% | 21% | 53% | 16.5% | 20% | 84% (active) | 65.3%
CCC(C)C1NC(=O)C(NC(=O)c2c3nc4c(C(=O)NC5C(=O)NC(C(C)CC)C(=O)N6CCCC6C(=O)N(C)CC(=O)N(C)C(C(C)C)C(=O)OC5C)ccc(C)c4oc-3c(C)c(=O)c2N)C(C)OC(=O)C(C(C)C)N(C)C(=O)CN(C)C(=O)C2CCCN2C1=O (configuration not stated) (I: TIP[Sar][NMeV] / II: TIP[Sar][NMeV]; ester I:1-I:C, II:1-II:C; linker I:N-II:N via Actinocin(1to9); configuration not given here) | 66% | 98% (active) | 91% (active) | 33% | 99% (active) | 93.7% (active) | 32% | 98% (active) | 92.5% (active) | 38% | 97% (active) | 90.7% (active) | 43% | 99% (active) | 92.6% (active) | 67% | 98% (active) | 88.3% (active)
Cc1cc(O)c2c(c1)C(=O)C(c1c(C)cc3c(c1O)C(=O)C1OC1C3=O)=CC2=O (configuration not stated) | 98% (active) | 96% (active) | 76.8% (active) | 99% (active) | 96% (active) | 76.2% (active) | 99% (active) | 95% (active) | 89.7% (active) | 98% (active) | 95% (active) | 79.3% (active) | 99% (active) | 95% (active) | 79.2% (active) | 98% (active) | 97% (active) | 87.8% (active)
CN=C(N)N/N=C(\C)c1ccc2c(c1)Cc1ccccc1-2 | 32% | 98% (active) | 77.5% (active) | 19% | 99% (active) | 59.9% | 51% | 96% (active) | 84.2% (active) | 42% | 86% (active) | 52.8% | 48% | 95% (active) | 81.5% (active) | 26% | 96% (active) | 92.7% (active)
Fc1cccc(F)c1C1SCc2nc3cc4ccccc4cc3n21 (configuration not stated) | 35% | 83% (active) | 23.1% | 24% | 66% | 56.3% | 23% | 47% | 78.5% (active) | 27% | 31% | 80.1% (active) | 30% | 75% (active) | 80.2% (active) | 28% | 75% (active) | 42.5%
O=C(c1ccccc1)C(Br)[N+](=O)[O-] (configuration not stated) | 99% (active) | 99% (active) | 99.7% (active) | 99% (active) | 99% (active) | 99.7% (active) | 99% (active) | 100% (active) | 99.7% (active) | 93% (active) | 99% (active) | 99.7% (active) | 100% (active) | 100% (active) | 99.8% (active) | 99% (active) | 99% (active) | 99.7% (active)
O=C(NOC(=O)c1ccccc1)c1ccccc1 | 93% (active) | 98% (active) | 99.3% (active) | 64% | 99% (active) | 99.5% (active) | 82% (active) | 99% (active) | 99.5% (active) | 31% | 99% (active) | 99.3% (active) | 65% | 99% (active) | 99.3% (active) | 93% (active) | 99% (active) | 99.3% (active)
O=C(O)c1cc2c(s1)C(=O)c1sccc1C2=O | 37% | 75% (active) | 71.5% (active) | 33% | 69% | 57.6% | 39% | 66% | 72% (active) | 12% | 30% | 54.9% | 36% | 79% (active) | 71.2% (active) | 39% | 79% (active) | 92.8% (active)
CCCCCCCCCCCC1N=C(N)N=C(N)N1c1cccc(Br)c1 (configuration not stated) | 99% (active) | 97% (active) | 97.5% (active) | 100% (active) | 97% (active) | 97.7% (active) | 98% (active) | 98% (active) | 99.2% (active) | 99% (active) | 96% (active) | 96.2% (active) | 99% (active) | 98% (active) | 97% (active) | 99% (active) | 97% (active) | 98.3% (active)
CCN(CC)CC(O)c1cc(-c2ccc(Cl)cc2)nc2cc(Cl)ccc12 (configuration not stated) | 2% | 99% (active) | 98% (active) | -3% | 100% (active) | 93.9% (active) | -1% | 99% (active) | 99.7% (active) | -2% | 99% (active) | 47.9% | -3% | 99% (active) | 78.5% (active) | 11% | 99% (active) | 98.3% (active)
CCCCCC/C=C1\CCC(CN2CCCC2)C1=O (configuration not stated) | 52% | 97% (active) | 91% (active) | 33% | 99% (active) | 70.7% (active) | 59% | 96% (active) | 90.4% (active) | 71% (active) | 87% (active) | 81.9% (active) | 66% | 99% (active) | 79.5% (active) | 78% (active) | 98% (active) | 89.2% (active)
CCCCCCCCCCCCN1C(C)=CS/C1=C\C=C\c1scc(C)[n+]1CCCCCCCCCCCC | 9% | 94% (active) | 88% (active) | -4% | 97% (active) | 89.2% (active) | 18% | 96% (active) | 84.7% (active) | 4% | 91% (active) | 85% (active) | 23% | 95% (active) | 85% (active) | 1% | 93% (active) | 83% (active)
Cc1cc(Br)c2nsnc2c1[N+](=O)[O-] | 33% | 94% (active) | 54.4% | 43% | 97% (active) | 78.5% (active) | 30% | 85% (active) | 80.8% (active) | 32% | 88% (active) | 71.2% (active) | 20% | 87% (active) | 68.7% | 37% | 95% (active) | 77.9% (active)
C=C(CO)C(=O)OC1CC(=C)C2CC(O)C(C)C2C2OC(=O)C(=C)C12 (configuration not stated) | 20% | 97% (active) | 86.7% (active) | 15% | 98% (active) | 52.5% | 10% | 97% (active) | 92.5% (active) | 13% | 89% (active) | 32.4% | 9% | 97% (active) | 79.4% (active) | 26% | 98% (active) | 87.7% (active)
COc1ccc(C(OCC2OC(n3ccc(NC(=O)c4ccccc4)nc3=O)C(O)C2O)(c2ccccc2)c2ccccc2)cc1 (configuration not stated) | 56% | 91% (active) | 68.7% | 23% | 91% (active) | 98.2% (active) | 36% | 83% (active) | 56.4% | 76% (active) | 96% (active) | 84.8% (active) | 52% | 90% (active) | 98.5% (active) | 62% | 90% (active) | 84.2% (active)
CN=C(N)N/N=C(\c1ccccc1)c1ccc(Br)cc1 | 11% | 51% | 46.4% | 8% | 39% | 71% (active) | 13% | 43% | 16.9% | 18% | 33% | 12.3% | 5% | 63% | 1.9% | 10% | 64% | -2.1%
S=C1NC2=C(COc3ccccc32)C(c2ccc(Cl)cc2)N1 (configuration not stated) | 59% | 97% (active) | 89.6% (active) | 70% (active) | 98% (active) | 92.5% (active) | 85% (active) | 98% (active) | 92.5% (active) | 69% | 97% (active) | 90.5% (active) | 92% (active) | 98% (active) | 90.8% (active) | 86% (active) | 97% (active) | 83.1% (active)
COc1cc(OC)c(/C=C/c2c3ccccc3cc[n+]2C)c(OC)c1 | 66% | 77% (active) | 61.6% | 33% | 54% | 49.5% | 67% | 84% (active) | 69.5% | 46% | 64% | 9.85% | 67% | 79% (active) | 59.3% | 50% | 68% | 54.1%
